Assay [1] can be described thus: reducers of endogenous Her2 protein level, primary screen, SKBR3 breast tumor cells, AlphaScreen, ATP viability (AID 461;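 active = Her2 level under about 52% in both replicate screens, with viability over 70% of control, limit read from the data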;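 for Her2 level: lower value means less Her2 protein in the cells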;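 for viability: percent of carrier control wells set as 100% viability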). To be noted: 18-24 h, measured here: SKBR3 viability, ATP luminescence, at 10 µM. In general terms: Bead proximity is the source of the signal in Alpha formats.
Assay [2] deals with Receptor tyrosine-protein kinase erbB-2 (Homo sapiens) (UniProt P04626). The description is as above. To be noted: 18-24 h, at 10 µM, stronger effect = lower value.
Sequence of Receptor tyrosine-protein kinase erbB-2 (Homo sapiens) (P04626 whole entry, looked up): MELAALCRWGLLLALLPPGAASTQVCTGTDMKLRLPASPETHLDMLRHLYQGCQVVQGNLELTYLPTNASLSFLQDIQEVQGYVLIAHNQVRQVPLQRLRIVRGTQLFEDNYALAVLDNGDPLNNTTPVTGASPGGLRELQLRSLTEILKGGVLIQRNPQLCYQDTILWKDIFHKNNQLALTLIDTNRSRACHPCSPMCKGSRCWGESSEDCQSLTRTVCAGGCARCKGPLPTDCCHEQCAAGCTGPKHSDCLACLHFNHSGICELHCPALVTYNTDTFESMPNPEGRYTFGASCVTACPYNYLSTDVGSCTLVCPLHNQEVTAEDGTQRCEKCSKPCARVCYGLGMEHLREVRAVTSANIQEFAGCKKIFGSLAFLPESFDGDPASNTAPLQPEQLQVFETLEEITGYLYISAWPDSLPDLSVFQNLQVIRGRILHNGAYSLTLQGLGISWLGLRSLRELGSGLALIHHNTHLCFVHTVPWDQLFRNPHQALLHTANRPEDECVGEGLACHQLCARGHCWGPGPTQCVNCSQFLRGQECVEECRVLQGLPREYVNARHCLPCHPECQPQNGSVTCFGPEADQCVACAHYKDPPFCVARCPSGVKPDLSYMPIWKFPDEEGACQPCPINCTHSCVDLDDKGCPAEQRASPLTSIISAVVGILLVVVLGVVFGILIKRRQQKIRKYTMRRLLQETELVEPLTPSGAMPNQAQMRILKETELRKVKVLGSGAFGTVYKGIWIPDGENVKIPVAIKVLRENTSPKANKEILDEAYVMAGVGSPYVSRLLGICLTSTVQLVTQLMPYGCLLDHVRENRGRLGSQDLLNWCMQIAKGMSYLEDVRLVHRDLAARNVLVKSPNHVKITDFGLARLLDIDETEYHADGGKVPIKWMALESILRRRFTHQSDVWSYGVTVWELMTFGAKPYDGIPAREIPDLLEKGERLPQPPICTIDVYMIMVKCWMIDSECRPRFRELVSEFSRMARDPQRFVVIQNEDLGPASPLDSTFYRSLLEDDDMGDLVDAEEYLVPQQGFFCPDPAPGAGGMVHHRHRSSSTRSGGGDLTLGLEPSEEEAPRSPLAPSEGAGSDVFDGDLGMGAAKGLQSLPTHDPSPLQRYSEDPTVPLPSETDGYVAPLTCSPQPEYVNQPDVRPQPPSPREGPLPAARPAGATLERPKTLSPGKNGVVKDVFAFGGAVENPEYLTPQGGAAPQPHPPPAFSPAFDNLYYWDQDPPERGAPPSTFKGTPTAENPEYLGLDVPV
Assay [3] can be described thus: SK-BR-3 cell growth inhibitors, pilot screen, 24 h, human (AID 572;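 active = viability at or below 10% of carrier control in both of two separate runs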;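 note: compound exposure lasted between 18 and 24 h rather than exactly 24 h; 100% = carrier-treated control wells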). The settings on record: SK-BR-3 viability, CellTiter-Glo luminescence, at 10 µM, stronger effect = lower value.
Assay [4] is described as follows: HUVEC growth inhibition – cell-based, human, primary screen (AID 575;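 active = viability at or below 30% in both replicate assays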;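 note: 100% = median of untreated cell wells with 0.1% DMSO on each plate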). The settings on record: HUVEC proliferation, CellTiter-Glo luminescence, 72 h; at 10 µM; stronger effect = lower value. (In ATP-based viability assays light output follows the ATP content of the culture.)
Assay [5] is described as follows: growth inhibitors of H69AR lung tumor, primary screen, human, duplicate replicates (AID 580;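 active = viability at or under a set limit in both replicates, limit being median viability minus 3 SD, cut at about 48% in these data, passing the limit was not always enough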;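 note: 100% = mean luminescence of untreated wells and 0% = no signal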). The settings on record: H69AR lung tumor cells viability, ATP luminescence, 72 h; at 10 µM; stronger effect = lower value.
Assay [6] in a line: reversal of MRP1-mediated doxorubicin resistance, pilot screen, H69AR cells, doxorubicin co-treatment (AID 601;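 active = viability loss from added drug above about 55%, and viability with drug at most 40%, in both replicates, limit read from the data, passing the limit was not always enough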). To be noted: CellTiter-Glo, 72 h, at 10 µM; for differential viability (reversal): stronger effect = higher value.
Assay [7] in a line: 384-well plate pilot, post-Golgi transport modulator project, inhibition of yeast transport mutant growth (AID 636; in the data active = inhibition above about 31%). The settings on record: absorbance 615 nm, about 18 h, stronger effect = higher value.
The nature of assay [8]: growth suppression of yeast trafficking mutant, preliminary HTS, modulators of trafficking downstream of Golgi apparatus project, 1536-format plate, OD 615 nm (AID 637; in the data active = inhibition above about 30%). To be noted: yeast transport mutant growth, absorbance 615 nm, 18 h; stronger effect = higher value.
Assay [9] is described as follows: OD615 S. cerevisiae growth inhibition, permissive medium, pilot counter-assay, permissive growth control for S. cerevisiae lifespan shortening project (AID 705;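 active = growth inhibition above 25% in both replicates, a cutoff set 3 SD above the mean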). To be noted: OD615, 24 h, at 10 µM, stronger effect = higher value.
Assay [10] in a line: Restrictive medium S. cerevisiae growth inhibition, OD615, pilot screen of yeast lifespan reduction project, restrictive growth control (AID 706;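 active = growth inhibition above a set limit, 3 SD over mean compound inhibition, in both replicates, cut at about 43% in these data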;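 note: modified DeaD lifespan yeast strain shifted to restrictive glucose medium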). The settings on record: OD615, 48 h, at 10 µM, stronger effect = higher value.
Assay [11] in a line: viability gain of MRP-1-high H69AR cells under doxorubicin, pilot screen, MRP-1 activator project, CellTiter-Glo, duplicate (AID 807;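 active = viability increase at or above a cutoff of the median across tested compounds plus 3 SD, cut at about 8.5% in these data, passing the limit was not always enough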;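 note: compound pretreatment 18-22 h then 72 h combined with doxorubicin; 0% = doxorubicin alone and 100% = vehicle without doxorubicin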). To be noted: H69AR viability with doxorubicin, CellTiter-Glo luminescence; at 10 µM; stronger effect = higher value.
Assay [12] in a line: growth suppression of beta-catenin knockout HCT116, pilot screen, human colon tumor cells (AID 823;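 active = cell viability at or below a set limit in both duplicate runs, the limit being the all-compound median minus 4 SD, cut at about 23% in these data, passing the limit was not always enough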;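 note: 0% = wells killed by 20 µM Hyamine and 100% = untreated DMSO cell wells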). The settings on record: CellTiter-Glo, 60 h, at 10 µM, stronger effect = lower value.
The nature of assay [13]: growth suppression of PTEN-deleted HCT116, pilot screen, cell-based, HCT116 clonal line, CellTiter-Glo (AID 824;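 active = viability at or below 27.92% in each of two runs, the all-compound median minus 4 SD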;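 note: 0% = 20 µM Hyamine control and 100% = vehicle cell control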). The settings on record: 60 h, at 10 µM, stronger effect = lower value.
Assay [14] can be described thus: inhibitors of the yeast RAM network, pilot screen, dse1pr::URA3 reporter, 5-FOA selection (AID 869).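 Note: 0% = DMSO wells with no growth and 100% = 10 µM 1-NA-PP1 with full growth; RAM network block rescues cells from 5-FOA so hits raise OD615 growth.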 The settings on record: S. cerevisiae dse1pr::URA3 5-FOA growth, OD615, 2 d; at 10 µM; stronger effect = higher value; strain carries analog-sensitive mutant Cbk1 kinase.
A short description of assay [15]: RAM signaling pathway blockade in yeast – S. cerevisiae, Pdr1DBD-CYC8 efflux-inhibited sensitized strain, primary screen (AID 1298;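 active = RAM network inhibition above 8.4% in each of two replicates, 3 SD over the compound average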;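 note: 0% = DMSO untreated cells without growth and 100% = 10 µM 1-NA-PP1 full growth; higher means more yeast growth rescued from 5-FOA killing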). To be noted: S. cerevisiae cbk1-as DSE1-URA3 strain, 5-FOA growth OD615, 2 d; at 50 µM; stronger effect = higher value.
The mark [16] stands for this setting: H69AR cells + 2 uM doxorubicin, measured here: viability with 2 uM doxorubicin, stronger effect = lower value.
Where [17] appears, read: H69AR cells, compound alone cytotoxicity.

Structures are written as SMILES. Inconclusive results are not listed. Activity calls are given as the source filed them.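 Rule for the calls, unless noted: active = inhibition over a set limit, the all-compound mean plus 3 SD, in both replicate runs; inconclusive = over that limit in just one replicate run; inactive = at or under that limit in both runs.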

Broadly, the viability is a read-out of living cells in per cent, often relative to untreated cells. In general, inhibition refers to the change of the read-out against control, counted positive when it falls. Regarding `CCOC(=O)N1CCC(NC(=O)c2ccc3c(c2)N(CC)CCS3)CC1`, the viability was 94.5% in [1]; 94.5% (inactive) in assay [3]; 100% (inactive) in assay [4]; 74.2% (inactive) in assay [5]; 79.6% in assay [6] (setting [16]); 74.2% in [6] (setting [17]). Moreover, the viability in assay [12] is 98.2% (inactive); in assay [13] it was 97% (inactive). Besides, in [2], the Her2 level was 91.5% (inactive). The differential viability (reversal) in assay [6] (H69AR cells + 2 uM doxorubicin) was -5.34% (inactive). Further, the inhibition in assay [7] is -6.93% (inactive); in assay [8] it was -0.33% (inactive); in assay [14], 3.51% (inactive). For the same compound, the growth inhibition was -10.9% (inactive) in [9] and -0.105% (inactive) in assay [10]. Besides, the viability increase in assay [11] was -3.08% (inactive). For the same compound, in assay [15], the RAM network inhibition was 2.26% (inactive).
In the case of `O=S(=O)(c1ccc(F)cc1)N1CCC(N2CCCC2)CC1`, the viability is 104% in [1]; 104% (inactive) in assay [3]; 89% (inactive) in assay [4]; 91.2% (inactive) in assay [5]; 80.9% in assay [6] (setting [16]); 91.2% in assay [6] (setting [17]). Besides, the values for the viability in assay [12] and in assay [13] were 96.2% (inactive) and 95.9% (inactive), respectively. The Her2 level in [2] is 96% (inactive). The differential viability (reversal) in [6] (H69AR cells + 2 uM doxorubicin) was 10.3% (inactive). Besides, the results for the inhibition in assay [7], in assay [8] and in assay [14] were -4.4% (inactive), 3.67% (inactive) and 1.23% (inactive), respectively. The growth inhibition in [9] was -0.015% (inactive); in assay [10], -5.88% (inactive). Moreover, the viability increase in assay [11] is -2.89% (inactive). In assay [15], the RAM network inhibition is 0.93% (inactive).
With `COc1ccc(C2CC(c3ccc(Cl)cc3Cl)Nc3nc(N)nn32)cc1` (stereo not drawn), the viability in assay [1] was 94%; in [3] it was 94% (inactive); in assay [4] it was 115% (inactive); in [5] it was 94% (inactive); in assay [6] (setting [16]), 90.2%; in [6] (setting [17]), 94%. The figures for the viability in assay [12] and in [13] were 85.3% (inactive) and 73.3% (inactive), respectively. In assay [2], the Her2 level was 92% (inactive). In addition, in assay [6] (H69AR cells + 2 uM doxorubicin), the differential viability (reversal) was 3.8% (inactive). Besides, the figures for the inhibition in [7], in assay [8] and in [14] were -1.67% (inactive), -0.5% (inactive) and 2.17% (inactive), respectively. For the same compound, the growth inhibition in assay [9] is 12.9% (inactive); in [10], 31.5% (inactive). Further, in assay [11], the viability increase is 0.19% (inactive). In assay [15], the RAM network inhibition was 8.01% (inactive).
With `COc1cccc(-c2cc(C(=O)N3CCCCCC3)no2)c1`, the viability in assay [1] is 98.5%; in [3] it was 98.5% (inactive); in assay [4], 77.4% (inactive); in [5], 85.9% (inactive); in [6] (setting [16]), 77.7%; in assay [6] (setting [17]) it was 85.9%. Also, the viability in assay [12] was 96.6% (inactive); in [13], 90.9% (inactive). Besides, in [2], the Her2 level was 94% (inactive). Besides, the differential viability (reversal) in assay [6] (H69AR cells + 2 uM doxorubicin) was 8.21% (inactive). The inhibition is -5.2% (inactive) in assay [7], 2.83% (inactive) in assay [8] and 0.305% (inactive) in assay [14]. The growth inhibition in assay [9] is -12.5% (inactive); in [10] it was -18.2% (inactive). Also, in assay [11], the viability increase was -0.05% (inactive). Moreover, in assay [15], the RAM network inhibition is 0.68% (inactive).
As for `Cc1nc2sc(C(c3cccs3)N3CCOCC3)c(O)n2n1` (stereo not drawn), the viability in assay [1] was 90%; in assay [3], 90% (inactive); in assay [4], 94.8% (inactive); in assay [5], 88.6% (inactive); in [6] (setting [16]), 93.4%; in [6] (setting [17]), 88.6%. The viability in [12] is 107% (inactive); in assay [13] it was 94.2% (inactive). Also, in assay [2], the Her2 level is 100% (inactive). Besides, the differential viability (reversal) in assay [6] (H69AR cells + 2 uM doxorubicin) was -4.79% (inactive). The inhibition in [7] is -7.73% (inactive); in assay [8] it was -0.83% (inactive); in assay [14], 1.54% (inactive). Moreover, the growth inhibition was -7.23% (inactive) in assay [9] and -11.9% (inactive) in assay [10]. For the same compound, the viability increase in assay [11] is -0.31% (inactive). Also, the RAM network inhibition in [15] is 1.99% (inactive).
As for `C=CCOc1ccc(/C(CC)=N/O)c(OC)c1`, the viability is 93.5% in assay [1]; 93.5% (inactive) in assay [3]; 70.4% (inactive) in [4]; 101% (inactive) in assay [5]; 90.9% in assay [6] (setting [16]); 101% in assay [6] (setting [17]). For the same compound, the viability in assay [12] is 96.7% (inactive); in assay [13], 105% (inactive). In assay [2], the Her2 level was 104% (inactive). Besides, the differential viability (reversal) in assay [6] (H69AR cells + 2 uM doxorubicin) is 10.5% (inactive). Also, the figures for the inhibition in assay [7], in assay [8] and in [14] were -1.82% (inactive), 0.5% (inactive) and 0.56% (inactive), respectively. Besides, the growth inhibition in assay [9] is -19.1% (inactive); in assay [10], -11.4% (inactive). Moreover, in assay [11], the viability increase was -0.09% (inactive). Also, the RAM network inhibition in assay [15] is -0.68% (inactive).
Take `CC(=O)c1cc2c(cc1NC(=O)CN1CCN(C(=O)c3ccco3)CC1)OCO2`: the viability in [1] is 90%; in assay [3], 90% (inactive); in [4], 92.5% (inactive); in [5], 86.3% (inactive); in assay [6] (setting [16]), 89.5%; in [6] (setting [17]), 86.3%. Moreover, the viability is 98.2% (inactive) in [12] and 97% (inactive) in assay [13]. The Her2 level in assay [2] is 120% (inactive). Moreover, the differential viability (reversal) in assay [6] (H69AR cells + 2 uM doxorubicin) was -3.21% (inactive). The inhibition in assay [7] is -5.47% (inactive); in [8], -3.5% (inactive); in assay [14] it was 2.79% (inactive). For the same compound, the values for the growth inhibition in assay [9] and in assay [10] were 0.565% (inactive) and -17.1% (inactive), respectively. The viability increase in [11] is -3.21% (inactive). Moreover, the RAM network inhibition in assay [15] is 0.37% (inactive).
For the compound `O=C(C1CCC(CNc2c(N3CCCCC3)c(=O)c2=O)CC1)N1CCc2ccccc2C1` (stereo not drawn), the viability is 95% in [1]; 95% (inactive) in assay [3]; 107% (inactive) in [4]; 91.8% (inactive) in assay [5]; 82.3% in [6] (setting [16]); 91.8% in assay [6] (setting [17]). Also, the viability is 87.5% (inactive) in assay [12] and 83.2% (inactive) in [13]. Moreover, the Her2 level in [2] is 93.5% (inactive). In addition, in [6] (H69AR cells + 2 uM doxorubicin), the differential viability (reversal) was 9.49% (inactive). The inhibition was -0.53% (inactive) in [7], 0% (inactive) in assay [8] and -0.07% (inactive) in assay [14]. For the same compound, the growth inhibition in [9] was -4.97% (inactive); in [10], -4.18% (inactive). Moreover, the viability increase in [11] is -3.33% (inactive). The RAM network inhibition in [15] is 2.9% (inactive).
As to `CC(c1ccccc1)n1cnc2ccccc21` (stereo not drawn), the viability in assay [1] was 82%; in assay [3], 82% (inactive); in assay [4], 93.4% (inactive); in [5] it was 93.5% (inactive); in [6] (setting [16]), 93.3%; in [6] (setting [17]), 93.5%. In addition, the viability is 103% (inactive) in [12] and 95.2% (inactive) in [13]. Also, in assay [2], the Her2 level was 104% (inactive). In addition, in assay [6] (H69AR cells + 2 uM doxorubicin), the differential viability (reversal) was 0.135% (inactive). Moreover, the inhibition in assay [7] was -1.15% (inactive); in [8], 0.33% (inactive); in assay [14], -0.115% (inactive). The growth inhibition in [9] was -3.42% (inactive); in assay [10], 0.48% (inactive). For the same compound, the viability increase in [11] was -1.05% (inactive). Moreover, the RAM network inhibition in [15] was 0.83% (inactive).

The record behind these values is PubChem BioAssay.
